According to PubChem BioAssay AID651965 (National Center for Advancing Translational Sciences (NCATS), 2013):
About 6,400 (1.9%) of roughly 340,000 compounds were called active. A call without a number means that no potency is given here. Another 4% or so got no clear call; they are omitted. The sample holds actives, similar compounds and a random draw of the others, so the mix is not that of the screen. Calls come from the whole dose curve; as a rule, active = well fitted falling curve with a large enough effect; inconclusive = small, poorly fitted or top-dose-only effect; inactive = no such curve, though single readings can be large or run the other way.

biological target: ATP-dependent Clp protease proteolytic subunit (Bacillus subtilis (strain 168)) (UniProt P80244); assay: qHTS Assay for Activators of ClpP; note: the source files actives as falling curves though it sought activators and does not explain the sign; nearly all actives have a fitted effect of over 65% in size; settings: purified B. subtilis ClpP, FRET peptide cleavage, 20 min; series mostly up to 57.5 µM
How it was run: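 ClpP 10 microg/mL final, pH 8 Tris/KCl buffer with BSA, glycerol, Tween-20; compound pinned in; FRET-FV substrate; RT 20 min; Ex320/Em430; ΔFRET vs ADEP 5.8 microM, DMSO, no enzyme.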
Potency is the fitted concentration of half-maximal effect.

ATP-dependent Clp protease proteolytic subunit (Bacillus subtilis (strain 168)), sequence (P80244 whole entry, looked up): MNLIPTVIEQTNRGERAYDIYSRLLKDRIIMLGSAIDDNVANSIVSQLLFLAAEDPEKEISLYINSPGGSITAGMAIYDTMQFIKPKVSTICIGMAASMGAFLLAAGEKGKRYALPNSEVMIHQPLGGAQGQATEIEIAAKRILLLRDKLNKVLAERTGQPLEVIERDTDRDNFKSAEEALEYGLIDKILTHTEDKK

Question: With COc1ccc(C2=CC(c3ccccc3Cl)n3nc(-c4ccc(Cl)cc4)nc3N2)cc1 (stereo not drawn) as the compound, how does the Potency read?
Answer: inactive

Question: For Cc1cccc(C)c1NC(=O)C(c1ccc(C(F)(F)F)cc1)n1c(=O)c(-c2ccco2)nc2ccccc21 (stereo not drawn), which Potency is on record?
Answer: inactive

Question: How did the Potency turn out when C[N+]1(CC(=O)c2cccs2)CCOCC1 was run?
Answer: inactive

Question: With O=[N+]([O-])c1ccc(CN2CC(N3CC=CC3)CS2(=O)=O)cc1 (stereo not drawn) as the compound, how does the Potency read?
Answer: inactive

Question: O=C(CN1C(=O)c2cccc3cccc(c23)C1=O)N1CCCCC1 was tested. Which Potency did it give?
Answer: 14.1 µM (active)

Question: For CCN1CCCC1CNC(=O)c1cc2cc(OC)c(OC)cc2[nH]1 (stereo not drawn), which Potency is on record?
Answer: inactive

Question: With CCCOc1ccc(-c2cccc(NS(=O)(=O)c3ccccc3)c2)nn1 as the compound, how does the Potency read?
Answer: inactive

Question: How did the Potency turn out when CCOc1ccc(CCN2C(=O)C(=O)N([C@@H](Cc3ccc(O)cc3)CN3CCC[C@H]3CN3C(=O)C(=O)NC[C@@H]3CC(C)C)C[C@@H]2Cc2ccccc2)cc1 was run?
Answer: inactive

Question: How did the Potency turn out when COc1ccc(-c2[nH]nc(-c3ccccc3)c2-c2nc3ccccc3[nH]2)cc1 was run?
Answer: 25.1 µM (active)

Question: Which Potency does the source give for COc1cc2nc(N3CCCN(C)CC3)nc(NC3CC3)c2cc1OC here?
Answer: inactive

Question: With COc1ccc(-c2nc(SCC(=O)N3CCCCC3C)n[nH]2)cc1 (stereo not drawn) as the compound, how does the Potency read?
Answer: inactive

Question: Which Potency does the source give for C=C1C=C(C(F)F)n2ncc(C(=O)NCCc3ccccc3OC)c2N1 here?
Answer: inactive

Question: For COc1cc2[nH]c(=O)n(Cc3ccc(C(=O)NCc4ccc(C)cc4)cc3)c(=O)c2cc1OC, which Potency is on record?
Answer: 10 µM (active)

Question: With O=C(Cn1c(=O)nc(-c2ccccc2)c2cc(Cl)ccc21)NCc1ccc(Cl)cc1 as the compound, how does the Potency read?
Answer: inactive

Question: Which Potency does the source give for CCOC(=O)c1sc(C)c2c1NC(C)(c1cccc3ccccc13)NC2=O (stereo not drawn) here?
Answer: 28.2 µM (active)

Question: COc1cc(C(O)c2nc(-c3cnn(C)c3)cs2)ccc1F (stereo not drawn) was tested. Which Potency did it give?
Answer: inactive

Question: With O=C(NCc1ccc2c(c1)OCO2)c1c(O)nc2sccn2c1=O as the compound, how does the Potency read?
Answer: inactive

Question: How did the Potency turn out when Cc1ccc(NC(=S)NC(=O)/C=C/c2ccc(Cl)cc2)cc1 was run?
Answer: inactive

Question: CC(C)(C)c1cc(C(=O)NCc2cccnc2)ccn1 was tested. Which Potency did it give?
Answer: inactive

Question: How did the Potency turn out when Cc1ccc(Cn2c(C)c(C(=O)NCc3ccccc3C(F)(F)F)sc2=O)cc1 was run?
Answer: inactive

Question: Cc1ccc(Cn2cc(CN3CC(N4CCN(C)CC4)CS3(=O)=O)nn2)cc1 (stereo not drawn) was tested. Which Potency did it give?
Answer: inactive

Question: How did the Potency turn out when c1ccc(Cn2nnc3c(N4CCCCC4)ncnc32)cc1 was run?
Answer: inactive

Question: For CC1(C(=O)NS(=O)(=O)c2ccc(C#N)cc2)CCN1C(=O)c1ccc(C2CCCCC2)cc1 (stereo not drawn), which Potency is on record?
Answer: inactive

Question: For Cc1cccc2cc(C#N)c(N3CCCC3)nc12, which Potency is on record?
Answer: 28.2 µM (active)

Question: For COCCCNc1ccn2nc(-c3ccc(CC(C)C)cc3)cc2n1, which Potency is on record?
Answer: inactive

Question: How did the Potency turn out when O=C(c1ccco1)N(Cc1cccs1)c1ccc(O)cc1 was run?
Answer: inactive

Question: Which Potency does the source give for CC(C)c1cc(C(=O)N(C)C2CCCN(Cc3ccccc3F)C2)n(C)n1 (stereo not drawn) here?
Answer: inactive

Question: COc1ccc(Cn2c(=O)[nH]c3cc(C(=O)N4CCN(C(=O)c5ccco5)CC4)ccc3c2=O)cc1 was tested. Which Potency did it give?
Answer: inactive

Question: For COc1ccc([C@H]2CC(=O)C[C@@H](CCn3cc(CC4CCCC4)nn3)O2)cc1, which Potency is on record?
Answer: inactive

Question: Which Potency does the source give for O=C1Nc2ccccc2-n2nnnc2C1N1CCN(c2cccc(C(F)(F)F)n2)CC1 (stereo not drawn) here?
Answer: inactive

Question: Which Potency does the source give for O=C(/C=C/c1ccc(Cl)cc1)Nc1ccc(S(=O)(=O)Nc2ncccn2)cc1 here?
Answer: inactive

Question: How did the Potency turn out when CCC(C)CN1C(=O)CN(S(C)(=O)=O)CC1(C)C(=O)Nc1ccc2c(c1)OCCO2 (stereo not drawn) was run?
Answer: inactive

Question: Which Potency does the source give for CC(CN1CCOCC1)OC(=O)c1ccc(Cl)cc1Cl (stereo not drawn) here?
Answer: inactive

Question: CN(C(=O)CSc1nncc2ccccc12)C1CCCCC1 was tested. Which Potency did it give?
Answer: inactive

Question: For COc1ccc(C(C)C)cc1-c1ccc2nncn2c1, which Potency is on record?
Answer: inactive

Question: Which Potency does the source give for Cc1ccc(-c2cc(C(F)(F)F)n3ncc(C(=O)N4CCCCC4c4cccnc4)c3n2)cc1 (stereo not drawn) here?
Answer: inactive

Question: For Fc1ccc2[nH]c3c(N4CCN(Cc5ccc6c(c5)OCO6)CC4)ncnc3c2c1, which Potency is on record?
Answer: inactive

Question: CCOC(=O)CC(=O)CSc1nc(-c2ccccc2)cc(-c2ccc(Cl)cc2)c1C#N was tested. Which Potency did it give?
Answer: inactive

Question: With O=c1[nH]c2ccccc2n1C1CCN(CCOc2ccccc2)CC1 as the compound, how does the Potency read?
Answer: inactive

Question: For Cc1ccc(C2=NN(C(=O)COc3ncnc4ccccc34)C(c3ccco3)C2)cc1 (stereo not drawn), which Potency is on record?
Answer: inactive

Question: How did the Potency turn out when CCCCC(=O)N(C)c1c(CC)nc2c(OCc3ccc(S(C)(=O)=O)cc3)cccn12 was run?
Answer: inactive

Question: With CC(C)c1ccc(OCC(O)CN2CCN(c3ccccn3)CC2)cc1 (stereo not drawn) as the compound, how does the Potency read?
Answer: inactive

Question: For O=C(Oc1cccnc1)c1cc2ccccc2oc1=O, which Potency is on record?
Answer: 28.2 µM (active)

Question: How did the Potency turn out when OCCNc1ncnc2oc(-c3ccco3)c(-c3ccco3)c12 was run?
Answer: inactive

Question: How did the Potency turn out when CCCCCn1nnnc1-c1nc2cc3ccccc3cc2[nH]c1=O was run?
Answer: inactive

Question: With COc1ccc(CC(N)c2csc(NC(=O)Cc3ccccc3)n2)cc1 (stereo not drawn) as the compound, how does the Potency read?
Answer: inactive

Question: Which Potency does the source give for CCOC(=O)C1=C(N)N(c2ccc(C)cc2)C2=C(C(=O)CCC2)C1c1cccs1 (stereo not drawn) here?
Answer: inactive

Question: With O=c1oc2ccc(C#CC3(O)CCCCC3)cc2cc1-n1cc(-c2ccsc2)nn1 as the compound, how does the Potency read?
Answer: 31.6 µM (active)

Question: CN(Cc1cn(Cc2ccc(C(F)(F)F)cc2)nn1)C1CN(Cc2cn(Cc3ccc(C(F)(F)F)cc3)nn2)S(=O)(=O)C1 (stereo not drawn) was tested. Which Potency did it give?
Answer: inactive

Question: COc1cccc(NC(=O)CN2CCN(CC(=O)Nc3ccccc3Cl)CC2)c1 was tested. Which Potency did it give?
Answer: inactive

Question: How did the Potency turn out when O=c1cc(O)nc(SCc2ccccc2Cl)[nH]1 was run?
Answer: 28.2 µM (active)

Question: How did the Potency turn out when Cn1c(=NC(=O)CSCC(=O)N2CCCCC2)sc2ccccc21 was run?
Answer: 35.5 µM (active)

Question: For Cn1c(NN)nc2sc3c(c2c1=O)CCC3, which Potency is on record?
Answer: 11.2 µM (active)

Question: With COc1cc2ccc(C(C)=O)c(O)c2cc1OC as the compound, how does the Potency read?
Answer: inactive

Question: Which Potency does the source give for CCc1nnc(SCC(=O)Nc2cc(OC)ccc2OC)nc1CC here?
Answer: inactive

Question: Which Potency does the source give for COc1cccc(C(=O)Nc2ccc(NC(=O)c3ccco3)cn2)c1 here?
Answer: 14.1 µM (active)

Question: Which Potency does the source give for O=C(CC1Nc2ccccc2NC1=O)Nc1ccccc1 (stereo not drawn) here?
Answer: inactive

Question: How did the Potency turn out when N#Cc1c(N)n(CCOC(=O)c2ccc(Cl)cc2)c2nc3ccccc3nc12 was run?
Answer: 28.2 µM (active)

Question: For CCOC(=O)CSc1nnc(CNC(=O)c2cccs2)n1-c1cc(OC)ccc1OC, which Potency is on record?
Answer: inactive

Question: How did the Potency turn out when Cc1nc2sc(C)c(C)n2c(=O)c1S(=O)(=O)NCCc1ccc(Cl)cc1 was run?
Answer: 3.98 µM (active)

Question: Which Potency does the source give for O=c1[nH][nH]c2c1[C@H](c1ccc(Cl)cc1)O[C@H](CCc1ccccc1)C2 here?
Answer: inactive

Question: For COc1ccc(Cl)cc1NC(=O)CNc1ccccc1F, which Potency is on record?
Answer: inactive

Question: How did the Potency turn out when CC(=O)Nc1cccc(-c2cc(NC(C)=O)c3ncc(-c4ccccc4)n3c2)c1 was run?
Answer: inactive
